Data reported in PubChem BioAssay (EPA / NIEHS).
Active and inactive are the calls of the source. The calls were made as follows: active = hit-call score of the fitted dose curve at least 0.9, where 1 is the maximum; inactive = score below 0.9.

Legend:
[1] = target: Bile acid receptor (Homo sapiens) (UniProt Q96RI1); assay: ATG_IR1_CIS: Attagene CIS-FACTORIAL HepG2 Assay for human Nuclear Receptor Subfamily 1 Group H Member 4 (NR1H4), IR1 submotif (AID 2282946); settings: IR1 reporter transcription, actives raise or lower the signal
Bile acid receptor (Homo sapiens), sequence (Q96RI1 whole entry, looked up): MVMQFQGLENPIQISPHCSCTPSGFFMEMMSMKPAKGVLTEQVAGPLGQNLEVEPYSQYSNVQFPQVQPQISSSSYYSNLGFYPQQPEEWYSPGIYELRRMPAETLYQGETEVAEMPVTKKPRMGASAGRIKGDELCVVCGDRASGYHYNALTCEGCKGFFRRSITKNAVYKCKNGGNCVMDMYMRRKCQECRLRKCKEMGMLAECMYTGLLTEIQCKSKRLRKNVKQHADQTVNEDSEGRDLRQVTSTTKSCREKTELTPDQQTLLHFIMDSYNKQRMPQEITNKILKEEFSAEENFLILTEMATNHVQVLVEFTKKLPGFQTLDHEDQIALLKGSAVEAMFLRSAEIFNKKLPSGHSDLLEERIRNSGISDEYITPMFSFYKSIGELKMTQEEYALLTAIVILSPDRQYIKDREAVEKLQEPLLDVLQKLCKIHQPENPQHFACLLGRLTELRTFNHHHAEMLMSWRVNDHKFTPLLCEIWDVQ
In short: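 Fluorescence of capillary-separated, HpaI-digested RT-PCR reporter products gave IR1-element mRNA induction in HepG2 cells 24 h after dosing. Endogenous transcription factors drove the cis-regulated reporters; activity was fitted bidirectionally against DMSO.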

[2] = ATG_GRE_CIS: Attagene CIS-FACTORIAL HepG2 Assay for human Glucocorticoid Response Elements (GRE) (AID 2282947); settings: HepG2 GRE cis-reporter, Attagene multiplex mRNA; actives raise or lower the signal
In short: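 Fluorescence intensity of reporter-specific cDNA fragments, separated by capillary electrophoresis, provides the signal. Constructs carry cis-regulating promoters in transiently transfected HepG2 liver cells; 24 h incubation; fitting is bidirectional against DMSO.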

[3] = ATG_ISRE_CIS: Attagene CIS-FACTORIAL HepG2 Assay for human Interferon Regulatory Factor 1 (IRF1) binding to an Interferon-Stimulated Response Element (ISRE) (AID 2282948); settings: HepG2 ISRE cis-reporter (Attagene), mRNA transcription readout; actives raise or lower the signal
In short: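 Signal reflects induction or loss of ISRE-linked reporter mRNA in transiently transfected HepG2 cells after a 24 h treatment, detected by fluorescent RT-PCR fragments on capillary electrophoresis and normalised to DMSO.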

[4] = ATG_M_32_CIS: Attagene CIS-FACTORIAL HepG2 Assay for M32 Transcription Factor (Internal Marker) (AID 2282949); settings: HepG2 Attagene cis-factorial M32 reporter, mRNA; actives raise or lower the signal;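 also: background control marker of the multiplexed CIS panel rather than a real target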
In short: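 HepG2 transfectants (cis-regulated reporter transcription units) dosed 24 h. Reporter mRNA by RT-PCR plus CE, analysed as gain or loss relative to DMSO.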

[5] = ATG_M_06_CIS: Attagene CIS-FACTORIAL HepG2 Assay for M06 Transcription Factor (Internal Marker) (AID 2282950); settings: HepG2 Attagene CIS-FACTORIAL M06 internal marker reporter; actives raise or lower the signal
In short: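 HepG2 cells transiently transfected with cis-regulated multiple reporter transcription units were exposed to chemical for 24 h; reporter mRNA was quantified by RT-PCR, 6-FAM primer labelling, HpaI digestion and capillary electrophoresis, fitted bidirectionally against DMSO.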

[6] = target: Hypoxia-inducible factor 1-alpha (Homo sapiens) (UniProt Q16665); assay: ATG_HIF1a_CIS: Attagene CIS-FACTORIAL HepG2 Assay for human Hypoxia Inducible Factor 1 (HIF1A) (AID 2282951); settings: HepG2 Attagene cis-factorial HIF1a reporter transcription; actives raise or lower the signal
Hypoxia-inducible factor 1-alpha (Homo sapiens), sequence (Q16665 whole entry, looked up): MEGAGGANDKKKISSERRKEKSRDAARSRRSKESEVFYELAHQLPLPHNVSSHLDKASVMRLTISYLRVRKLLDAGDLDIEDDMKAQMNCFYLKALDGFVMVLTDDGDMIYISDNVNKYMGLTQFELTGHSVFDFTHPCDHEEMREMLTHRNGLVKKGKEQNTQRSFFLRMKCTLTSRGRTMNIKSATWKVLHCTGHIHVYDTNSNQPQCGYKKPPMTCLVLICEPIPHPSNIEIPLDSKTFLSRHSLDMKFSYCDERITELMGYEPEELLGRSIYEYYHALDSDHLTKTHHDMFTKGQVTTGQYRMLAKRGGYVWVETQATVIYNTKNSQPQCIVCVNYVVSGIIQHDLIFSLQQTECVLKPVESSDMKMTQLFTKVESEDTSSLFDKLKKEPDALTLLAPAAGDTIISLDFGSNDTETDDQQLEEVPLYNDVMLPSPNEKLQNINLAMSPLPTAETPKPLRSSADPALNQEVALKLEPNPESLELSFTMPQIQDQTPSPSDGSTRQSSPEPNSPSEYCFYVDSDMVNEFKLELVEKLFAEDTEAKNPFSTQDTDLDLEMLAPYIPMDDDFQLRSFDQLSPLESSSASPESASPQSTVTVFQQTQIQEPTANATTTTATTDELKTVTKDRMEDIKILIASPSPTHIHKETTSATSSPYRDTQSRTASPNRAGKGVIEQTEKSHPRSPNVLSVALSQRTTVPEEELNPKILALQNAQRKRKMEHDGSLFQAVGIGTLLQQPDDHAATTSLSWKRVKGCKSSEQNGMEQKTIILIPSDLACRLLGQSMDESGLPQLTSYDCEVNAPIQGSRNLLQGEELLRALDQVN
In short: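 In this multiplexed cell assay, HepG2 cells bearing transfected cis reporters are dosed for 24 h and reporter mRNA is read by RT-PCR plus capillary electrophoresis; signal increases and decreases are both scored against DMSO.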

[7] = target: Hepatocyte nuclear factor 6 (Homo sapiens) (UniProt Q9UBC0); assay: ATG_HNF6_CIS: Attagene CIS-FACTORIAL HepG2 Assay for human Hepatocyte Nuclear Factor 6 (HNF6) (AID 2282952); settings: HepG2 Attagene cis-factorial HNF6 reporter transcription; actives raise or lower the signal
Hepatocyte nuclear factor 6 (Homo sapiens), sequence (Q9UBC0 whole entry, looked up, the tested form may be a part): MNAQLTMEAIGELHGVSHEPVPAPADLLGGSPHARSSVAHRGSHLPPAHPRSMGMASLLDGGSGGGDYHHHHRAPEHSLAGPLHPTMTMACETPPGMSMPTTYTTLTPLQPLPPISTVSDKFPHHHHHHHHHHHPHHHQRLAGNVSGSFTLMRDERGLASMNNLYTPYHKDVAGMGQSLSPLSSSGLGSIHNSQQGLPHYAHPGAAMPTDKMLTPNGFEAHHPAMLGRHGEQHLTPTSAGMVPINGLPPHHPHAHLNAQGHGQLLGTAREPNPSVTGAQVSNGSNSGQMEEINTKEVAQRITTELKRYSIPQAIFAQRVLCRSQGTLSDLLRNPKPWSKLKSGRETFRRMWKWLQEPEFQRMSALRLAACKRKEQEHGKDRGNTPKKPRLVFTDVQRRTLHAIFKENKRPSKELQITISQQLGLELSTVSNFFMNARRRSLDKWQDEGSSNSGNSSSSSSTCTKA
In short: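 First, HepG2 cells were transfected with the multiplexed cis reporter library and dosed with chemical for 24 h. Next, RNA was reverse-transcribed, PCR-amplified and fluorescently labelled. Finally, HpaI-digested fragments were read by capillary electrophoresis.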

[8] = target: Heat shock factor protein 1 (Homo sapiens) (UniProt Q00613); assay: ATG_HSE_CIS: Attagene CIS-FACTORIAL HepG2 Assay for human Heat Shock Transcription Factor 1 (HSE) (AID 2282953); settings: HepG2 HSE cis-reporter, Attagene RNA transcription; actives raise or lower the signal
Heat shock factor protein 1 (Homo sapiens), sequence (Q00613 whole entry, looked up): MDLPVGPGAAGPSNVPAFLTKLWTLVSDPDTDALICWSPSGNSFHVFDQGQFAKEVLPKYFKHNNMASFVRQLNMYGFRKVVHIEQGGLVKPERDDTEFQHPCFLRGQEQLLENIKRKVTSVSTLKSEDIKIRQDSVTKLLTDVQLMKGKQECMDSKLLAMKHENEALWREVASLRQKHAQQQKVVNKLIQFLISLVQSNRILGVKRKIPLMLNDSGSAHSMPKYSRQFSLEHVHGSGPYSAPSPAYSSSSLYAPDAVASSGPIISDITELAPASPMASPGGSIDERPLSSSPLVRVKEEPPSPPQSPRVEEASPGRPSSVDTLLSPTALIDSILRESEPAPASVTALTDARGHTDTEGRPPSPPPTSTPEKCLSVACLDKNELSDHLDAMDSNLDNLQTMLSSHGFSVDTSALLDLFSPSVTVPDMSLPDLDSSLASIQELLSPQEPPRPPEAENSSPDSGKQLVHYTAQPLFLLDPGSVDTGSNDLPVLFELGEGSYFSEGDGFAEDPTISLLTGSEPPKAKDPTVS
In short: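 HepG2 cells transiently transfected with multiple reporter transcription units under cis-regulatory promoter control, measuring endogenous transcription factor activity. After 24 h chemical exposure, reporter mRNA quantified by RT-PCR, fluorescent labelling, HpaI digestion and capillary electrophoresis; bidirectional fit versus DMSO.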

[9] = ATG_MRE_CIS: Attagene CIS-FACTORIAL HepG2 Assay for human Metal Responsive Element (MRE) (AID 2282954); settings: HepG2 MRE cis-reporter transcription, Attagene multiplex; actives raise or lower the signal
In short: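 Measured here is mRNA induction from an MRE cis-element reporter in HepG2 after 24 h, quantified by fluorescence of labelled RT-PCR products on capillary electrophoresis; gain- and loss-of-signal fits use DMSO as baseline.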

[10] = ATG_PBREM_CIS: Attagene CIS-FACTORIAL HepG2 Assay for human Phenobarbital-responsive Enhancer Module (PBREM) (AID 2282955); settings: HepG2 PBREM cis-reporter, Attagene multiplexed transcription; actives raise or lower the signal
In short: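 After a 24 h incubation with test chemical, transfected HepG2 cells yield total RNA; reporter-specific RT-PCR products are fluorescently labelled, HpaI-digested and resolved by capillary electrophoresis against ROX size standards.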

Measured: AC50

Cc1ccc(OC(=O)CC(C)C)cc1
inactive: all assays above

C1CN(SSN2CCOCC2)CCO1
active: [8] 44.4 µM
not listed: [5] | [10]
inactive: all other assays above

CCCCCCCC/C=C\CCCCCCCC(=O)O
active: [1] 32 µM
not listed: [8] | [10]
inactive: all other assays above

O=C(c1ccc(O)cc1)c1ccc(O)cc1O
not listed: [8]
inactive: all other assays above

CC(=O)[C@H]1[C@H](C#N)C[C@H]2[C@@H]3CC=C4C[C@@H](O)CC[C@]4(C)[C@H]3CC[C@@]21C
not listed: [6] | [10]
inactive: all other assays above

OCCCS
not listed: [5] | [8] | [10]
inactive: all other assays above

CO[Si](CCC1CCC2OC2C1)(OC)OC (stereo not given)
not listed: [8]
inactive: all other assays above

O=C1Nc2ccccc2C1(c1ccc(O)cc1)c1ccc(O)cc1
active: [1] 148 µM | [3] 84.2 µM | [6] 57.2 µM | [9] 70.4 µM
inactive: [2] | [4] | [5] | [7]

CC(C)(C)c1ccc(OC(=O)c2ccccc2O)cc1
not listed: [5]
inactive: all other assays above

CC(C)(C)C(=O)C=Cc1ccc(Cl)cc1
active: [1] 10 µM | [3] 24.9 µM | [4] 132 µM | [5] 148 µM | [6] 26.3 µM | [7] 23.6 µM | [8] 34.3 µM | [9] 34 µM
inactive: [2] | [10]

C=C1[C@H]2CC[C@@H]3[C@H]2C(C)(C)CCC[C@]13C
not listed: [8]
inactive: all other assays above

O=C(Nc1cccc(C(F)(F)F)c1)c1cc(Br)cc(Br)c1O
active: [1] 66.7 µM | [3] 100 µM | [6] 19.9 µM | [8] 46.2 µM | [9] 85.8 µM | [10] 1.89 µM
inactive: [2] | [4] | [5] | [7]

CCCCCCC(O)CO (stereo not given)
not listed: [7]
inactive: all other assays above

CCOc1nc(F)cc2nc(S(=O)(=O)Nc3c(Cl)cccc3C(=O)OC)nn12
not listed: [5]
inactive: all other assays above

O=C(O)c1cc2ccccc2nc1C(=O)O
inactive: all assays above

OCCN(CCO)c1ccccc1
not listed: [7] | [10]
inactive: all other assays above

c1ccc2c(c1)ccc1cc3c(ccc4ccccc43)cc12
active: [6] 0.364 µM
not listed: [8] | [10]
inactive: all other assays above

Cc1ccc2oc(=O)ccc2c1
inactive: all assays above

CCOC(F)(F)C(F)(F)C(F)(F)C(F)(F)F
not listed: [5]
inactive: all other assays above

CC=CCO
not listed: [8] | [10]
inactive: all other assays above

Cn1c(=O)[nH]c2ncn(C)c2c1=O
not listed: [6] | [10]
inactive: all other assays above

CCCCCCOC(=O)C(C)CC (stereo not given)
not listed: [5] | [7]
inactive: all other assays above

CC(C)c1ccc2c(c1)CC[C@H]1[C@](C)(CN)CCC[C@]21C
active: [8] 6.29 µM | [9] 5.77 µM
not listed: [6] | [10]
inactive: all other assays above

Cc1cnc(NC(=O)C2=C(O)c3ccccc3S(=O)(=O)N2C)s1
not listed: [6] | [10]
inactive: all other assays above

CCCCCCCC(C)=O
not listed: [7] | [10]
inactive: all other assays above

C=C[C@](C)(O)CC[C@@H]1[C@@]2(C)CCCC(C)(C)[C@@H]2CC[C@@]1(C)O
not listed: [7]
inactive: all other assays above

O=C1C=CC(=O)O1
not listed: [7] | [10]
inactive: all other assays above

Clc1nc2ccccc2s1
not listed: [8] | [10]
inactive: all other assays above

CCOC(=O)[C@H](C)O
inactive: all assays above

NC(=O)C1CO1 (stereo not given)
not listed: [7] | [8] | [10]
inactive: all other assays above

Nc1ccc(Cl)cc1Cl
not listed: [8] | [10]
inactive: all other assays above

COC(=O)c1sccc1S(N)(=O)=O
not listed: [7]
inactive: all other assays above

COCC(C)N (stereo not given)
inactive: all assays above

COC(=O)C1=C(C)NC(C)=C(C(=O)OCC(C)C)C1c1ccccc1[N+](=O)[O-] (stereo not given)
active: [3] 11.1 µM | [6] 18 µM
not listed: [8] | [10]
inactive: all other assays above

CC1=NN(c2cc(S(=O)(=O)O)ccc2Cl)C(=O)C1N=Nc1ccccc1 (stereo not given)
not listed: [5] | [8]
inactive: all other assays above

O=C(O)c1cc(Cl)cc([N+](=O)[O-])c1Cl
inactive: all assays above

CC(C)C(=O)C(C)C
active: [8] 68.7 µM
inactive: all other assays above

O=Cc1ccc(CO)o1
not listed: [7]
inactive: all other assays above

CC(C)(C)c1ccc(-c2ccc(C(C)(C)C)cc2)cc1
not listed: [8]
inactive: all other assays above

O=C(C(Cl)Cl)N1CCOC12CCCCC2
active: [1] 5.74 µM
not listed: [8]
inactive: all other assays above

COc1cc(C)ccc1C(C)C
not listed: [2] | [10]
inactive: all other assays above

CC(C)=CC1CC(C)CCO1 (stereo not given)
not listed: [2] | [8] | [10]
inactive: all other assays above

C(=CC=Nc1ccccc1)C=CNc1ccccc1
not listed: [2]
inactive: all other assays above

CCC(C)C=O (stereo not given)
not listed: [2] | [10]
inactive: all other assays above

CCCCCCCCCCc1ccccc1
not listed: [3] | [10]
inactive: all other assays above

CCCCOCCOC(=O)COc1nc(Cl)c(Cl)cc1Cl
not listed: [3] | [10]
inactive: all other assays above

CCCCCCCCO[C@@H]1O[C@H](CO)[C@@H](O)[C@H](O)[C@H]1O
not listed: [3] | [8] | [10]
inactive: all other assays above

CC(C)COC(=O)C=Cc1ccccc1
not listed: [2]
inactive: all other assays above

OCCc1ccncc1
not listed: [2] | [10]
inactive: all other assays above

CC(=O)OC1C2(C)CCC(C2)C1(C)C (stereo not given)
not listed: [2] | [10]
inactive: all other assays above

CC/C=C\C/C=C\C/C=C\CCCCCCCC(=O)O
active: [3] 69 µM | [8] 188 µM | [9] 140 µM
not listed: [2]
inactive: all other assays above

CC(C)(C)c1n[nH]c(=O)n(N)c1=O
not listed: [2] | [10]
inactive: all other assays above

CCCC(=O)OCc1ccccc1
not listed: [2] | [10]
inactive: all other assays above

CCCCCC/C=C\CCCCCCCC(=O)O
not listed: [2]
inactive: all other assays above

COC(=O)c1ccccc1OC
not listed: [3] | [10]
inactive: all other assays above
